Measured values as given in PubChem BioAssay AID1159580 (chemical genetic matrix, 2015).
Several values for one entry are separate records, joined by “and”; a condition that tells them apart may be missing. Equal values may be shown once. Screen size: about 5,500 compounds; about 2,000 (36%) were called active. Inconclusive results (about 18%) are left out. No stated cut-off is given here; in the data, active means normalized growth mostly below about 0.91 (no sharp cut-off); inconclusive means no clear call, values can overlap the other calls; inactive means mostly above about 0.92. The list shows a part of the results.

Assay: chemical genetic growth profiling, strain panel (AID 1159580);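 further: tested at 20 µM; growth read once vehicle control cultures reached saturation at 30 °C; 1 = growth at the plate median or of vehicle wells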
Conditions: growth OD

Measured: normalized growth

CN1CCN(C2=Nc3cc(Cl)ccc3Nc3ccccc32)CC1
inactive: S. cerevisiae deletion strains, locus YJR066W, strain TOR1, stronger effect = lower value 0.997 | S. cerevisiae deletion strains, locus YJR075W, strain HOC1, stronger effect = lower value 0.982 | S. cerevisiae deletion strains, locus YKL009W, strain mrt4, stronger effect = lower value 1.01 | S. cerevisiae deletion strains, locus YKL068W, stronger effect = lower value 1.01 | S. cerevisiae deletion strains, locus YKL085W, strain MDH1 (second series), stronger effect = lower value 1.04 | S. cerevisiae deletion strains, locus YKL085W, strain MDH1, stronger effect = lower value 1.04 | S. cerevisiae deletion strains, locus YKL160W, strain elf1, stronger effect = lower value 0.972 | S. cerevisiae deletion strains, locus YKL190W, strain CNB1, stronger effect = lower value 1.02 | S. cerevisiae deletion strains, locus YKR001C, strain vps1, stronger effect = lower value 1.03 | S. cerevisiae deletion strains, locus YKR026C, strain gcn3, stronger effect = lower value 0.988 | S. cerevisiae deletion strains, locus YKR091W, strain srl3, stronger effect = lower value 0.98 | S. cerevisiae deletion strains, locus YLL001W, strain dnm1, stronger effect = lower value 0.984 | S. cerevisiae deletion strains, locus YLL026W, stronger effect = lower value 1 | S. cerevisiae deletion strains, locus YLL041C, strain sdh2, stronger effect = lower value 0.992 | S. cerevisiae deletion strains, locus YLR027C, strain aat2, stronger effect = lower value 0.988 | S. cerevisiae deletion strains, locus YLR039C, strain RIC1, stronger effect = lower value 1.25 | S. cerevisiae deletion strains, locus YLR058C, strain SHM2, stronger effect = lower value 1.01 | S. cerevisiae deletion strains, locus YLR102C, strain apc9, stronger effect = lower value 1.02 | S. cerevisiae deletion strains, locus YLR113W, strain HOG1, stronger effect = lower value 1.01 | S. cerevisiae deletion strains, locus YLR221C, strain rsa3, stronger effect = lower value 1.01 | S. cerevisiae deletion strains, locus YLR258W, strain gsy2, stronger effect = lower value 0.983 | S. cerevisiae deletion strains, locus YLR262C, strain YPT6 (second series), stronger effect = lower value 1.05 | S. cerevisiae deletion strains, locus YLR262C, strain YPT6, stronger effect = lower value 1.2 | S. cerevisiae deletion strains, locus YLR268W, strain sec22, stronger effect = lower value 1.01 | S. cerevisiae deletion strains, locus YLR320W, strain mms22, stronger effect = lower value 0.952 | S. cerevisiae deletion strains, locus YLR330W, strain CHS5, stronger effect = lower value 1.02 | S. cerevisiae deletion strains, locus YLR342W, strain FKS1 (second series), stronger effect = lower value 1.04 | S. cerevisiae deletion strains, locus YLR342W, strain FKS1, stronger effect = lower value 0.953 | S. cerevisiae deletion strains, locus YLR357W, strain rsc2, stronger effect = lower value 1.01 | S. cerevisiae deletion strains, locus YLR370C, strain arc18, stronger effect = lower value 0.984 | S. cerevisiae deletion strains, locus YLR371W, strain rom2, stronger effect = lower value 1.03 | S. cerevisiae deletion strains, locus YLR384C, strain iki3, stronger effect = lower value 0.984 | S. cerevisiae deletion strains, locus YLR418C, strain cdc73, stronger effect = lower value 0.955 | S. cerevisiae deletion strains, locus YML016C, strain PPZ1, stronger effect = lower value 1.01 | S. cerevisiae deletion strains, locus YML032C, strain rad52, stronger effect = lower value 0.935 | S. cerevisiae deletion strains, locus YML120C, strain ndi1, stronger effect = lower value 0.98 | S. cerevisiae deletion strains, locus YML124C, strain tub3, stronger effect = lower value 1.02 | S. cerevisiae deletion strains, locus YMR058W, strain fet3, stronger effect = lower value 0.982 | S. cerevisiae deletion strains, locus YMR078C, strain ctf18, stronger effect = lower value 1.02 | S. cerevisiae deletion strains, locus YMR125W, strain sto1, stronger effect = lower value 0.943 | S. cerevisiae deletion strains, locus YMR129W, stronger effect = lower value 0.99 | S. cerevisiae deletion strains, locus YMR205C, strain PFK2, stronger effect = lower value 0.977 | S. cerevisiae deletion strains, locus YMR223W, strain ubp8, stronger effect = lower value 1.02 | S. cerevisiae deletion strains, locus YMR231W, strain pep5, stronger effect = lower value 0.986 | S. cerevisiae deletion strains, locus YMR263W, strain SAP30, stronger effect = lower value 0.986 | S. cerevisiae deletion strains, locus YMR307W, strain GAS1, stronger effect = lower value 1.1 | S. cerevisiae deletion strains, locus YNL067W, strain RPL9B, stronger effect = lower value 0.974 | S. cerevisiae deletion strains, locus YNL071W, strain lat1, stronger effect = lower value 0.937 | S. cerevisiae deletion strains, locus YNL128W, strain TEP1, stronger effect = lower value 0.991 | S. cerevisiae deletion strains, locus YNL153C, strain GIM3, stronger effect = lower value 0.993 and 1.01 | S. cerevisiae deletion strains, locus YNL175C, strain NOP13, stronger effect = lower value 0.999 | S. cerevisiae deletion strains, locus YNL183C, strain NPR1, stronger effect = lower value 0.99 | S. cerevisiae deletion strains, locus YNL209W, strain ssb2, stronger effect = lower value 0.973 | S. cerevisiae deletion strains, locus YNL224C, strain SQS1, stronger effect = lower value 1.01 | S. cerevisiae deletion strains, locus YNL233W, strain BNI4, stronger effect = lower value 0.988 | S. cerevisiae deletion strains, locus YNL248C, strain rpa49, stronger effect = lower value 0.957 | S. cerevisiae deletion strains, locus YNL250W, strain rad50, stronger effect = lower value 0.966 | S. cerevisiae deletion strains, locus YNL271C, strain bni1, stronger effect = lower value 1.01 | S. cerevisiae deletion strains, locus YNL298W, strain CLA4, stronger effect = lower value 0.984 | S. cerevisiae deletion strains, locus YNL307C, strain MCK1, stronger effect = lower value 0.995 | S. cerevisiae deletion strains, locus YNL322C, strain KRE1 (second series), stronger effect = lower value 0.956 | S. cerevisiae deletion strains, locus YNL322C, strain KRE1, stronger effect = lower value 1.01 | S. cerevisiae deletion strains, locus YNR049C, strain mso1, stronger effect = lower value 0.99 | S. cerevisiae deletion strains, locus YNR052C, strain pop2, stronger effect = lower value 1.01 | S. cerevisiae deletion strains, locus YOL006C, strain TOP1, stronger effect = lower value 0.988 | S. cerevisiae deletion strains, locus YOL012C, strain htz1 2.02 | S. cerevisiae deletion strains, locus YOL147C, strain pex11, stronger effect = lower value 1.02 | S. cerevisiae deletion strains, locus YOR001W, strain rrp6, stronger effect = lower value 0.996 | S. cerevisiae deletion strains, locus YOR061W, strain CKA2, stronger effect = lower value 1.01 | S. cerevisiae deletion strains, locus YOR069W, strain VPS5, stronger effect = lower value 1.07 | S. cerevisiae deletion strains, locus YOR070C, strain gyp1, stronger effect = lower value 0.989 | S. cerevisiae deletion strains, locus YOR080W, strain dia2, stronger effect = lower value 0.974 | S. cerevisiae deletion strains, locus YOR083W, strain WHI5, stronger effect = lower value 0.92 | S. cerevisiae deletion strains, locus YOR106W, strain vam3, stronger effect = lower value 0.978 | S. cerevisiae deletion strains, locus YOR136W, strain idh2, stronger effect = lower value 1.02 | S. cerevisiae deletion strains, locus YOR144C, strain elg1, stronger effect = lower value 1.01 | S. cerevisiae deletion strains, locus YOR184W, strain ser1, stronger effect = lower value 1.03 | S. cerevisiae deletion strains, locus YOR231W, strain MKK1, stronger effect = lower value 1.01 | S. cerevisiae deletion strains, locus YOR265W, strain rbl2, stronger effect = lower value 0.993 | S. cerevisiae deletion strains, locus YOR270C, strain vph1, stronger effect = lower value 0.96 | S. cerevisiae deletion strains, locus YOR290C, strain snf2, stronger effect = lower value 0.943 | S. cerevisiae deletion strains, locus YOR316C, strain cot1, stronger effect = lower value 1.03 | S. cerevisiae deletion strains, locus YPL051W, strain arl3, stronger effect = lower value 0.965 | S. cerevisiae deletion strains, locus YPL055C, strain LGE1, stronger effect = lower value 0.93 | S. cerevisiae deletion strains, locus YPL078C, strain atp4, stronger effect = lower value 0.959 | S. cerevisiae deletion strains, locus YPL106C, strain sse1, stronger effect = lower value 0.999 | S. cerevisiae deletion strains, locus YPL240C, strain hsp82, stronger effect = lower value 0.979 | S. cerevisiae deletion strains, locus YPL241C, strain CIN2, stronger effect = lower value 1.05 and 1 | S. cerevisiae deletion strains, locus YPL256C, strain CLN2, stronger effect = lower value 1.05 | S. cerevisiae deletion strains, locus YPR119W, strain clb2, stronger effect = lower value 1.01 | S. cerevisiae deletion strains, locus YPR141C, strain kar3, stronger effect = lower value 1.02 | S. cerevisiae deletion strains, locus YPR163C, strain tif3, stronger effect = lower value 1.01 | S. cerevisiae deletion strains, locus YPR167C, strain met16, stronger effect = lower value 1.02 | S. cerevisiae deletion strains, strain wtn01, stronger effect = lower value 1 | S. cerevisiae strains, strain wild type, stronger effect = lower value 1.02
